Rows were chosen to be rich in hits. Some 1.6% of all compounds tested hit in one or more screens of this group.
PrP UTR inh = inhibition of PrP 5' UTR reporter expression. cell-based PrP 5' UTR mRNA reporter, plate reader. inhibition, % (test concentration not listed). 340,000 tested, 0.35% active. AID 488862; in the data active = inhibition above about 52%; also: 0 = median of the neutral control wells
PrPC surface inh = cell surface PrPC inhibition, primary TR-FRET screen | P04156 | TR-FRET read-out | inhibition, % at 13.8 µM | 370,000 tested, 0.43% active | AID 720596; in the data active = inhibition above about 24%; also: 0% = median of the test wells and 100% = reference compound wells
PriA SSB inh = K. pneumoniae PriA-SSBct interaction inhibition | AlphaScreen SSBct-PriA binding, biotinylated peptide | 430,000 tested, 0.6% active | inhibition, % at 33 µM; in the data active = inhibition mostly above about 37%, no sharp cut-off; inactive = mostly below about 20%;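 also: plate controls were negative control peptide for no effect and reference peptide for full effect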
PfHsp40 yeast = compounds rescuing yeast from Plasmodium falciparum HSP40 toxicity | 340,000 tested, 0.68% active | S. cerevisiae expressing PfHsp40, growth rescue, ATP luminescence | growth rescue, % at 12.5 µM | AID 504582; in the data active = growth rescue above about 28%, passing the limit was not always enough;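 also: yeast W303a lacking pdr1 and pdr3 grown in galactose medium; growth measured after three days at 30 °C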
BH1578 lux ind = inducers of Vibrio cholerae quorum light production without autoinducers | V. cholerae BH1578 lux reporter, luminescence, 6 h | activation, % at 18.7 µM | 350,000 tested, 0.16% active | AID 588436; in the data active = activation mostly above about 9.7%, no sharp cut-off
3CLpro inhibitor = SARS-CoV 3CLpro protease inhibition. inhibition, % at 6 µM. AID 1706. recombinant SARS-CoV 3CLpro, quenched FRET peptide cleavage. 290,000 tested, 0.14% active. P0C6X7; in the data active = inhibition above about 12%
The depositor's hits bear a star; i = inactive; ? = inconclusive; nt = no result given; + = active, no number.

SMILES | PrP UTR inh | PrPC surface inh | PriA SSB inh | PfHsp40 yeast | BH1578 lux ind | 3CLpro inhibitor
CSc1ccccc1NC(=O)C1CN(C(=O)c2cnccn2)C1 | nt | nt | -7 | nt | nt | nt
O=[N+]([O-])c1ccc(Oc2ccc(S(=O)(=O)Nc3ccccc3)cc2)cc1 | -20 | nt | 3 | 388* | i | 11
Cc1ccccc1OCCNc1cc(N2CCN(CCO)CC2)ccc1[N+](=O)[O-] | -41 | -30 | 42* | -2 | 0 | 4
COc1ccc(OC)c(-c2csc(NC(=O)Cc3ccc(F)cc3)n2)c1 | -19 | 14 | -5 | 3 | 0 | 4
CCCn1c(=O)c(C(=O)NCc2ccc(OC)c(OC)c2)c(O)c2ccccc21 | -30 | -3 | -16 | 334* | i | 3
COC(CNC(=O)c1ccc(N2CCc3ccccc32)c([N+](=O)[O-])c1)OC | -26 | -41 | 48* | 1 | 0 | 7
O=[N+]([O-])c1ccccc1Nc1nc(-c2ccccn2)cs1 | nt | nt | 80* | nt | nt | nt
Cc1cc(S(=O)(=O)Nc2ccccc2C(=O)O)c(C)cc1Cl | nt | nt | -11 | nt | nt | nt
Clc1ccc(-c2noc(-c3ccc(CSc4ccccc4)o3)n2)cc1 | nt | nt | 81* | nt | nt | nt
O=S(=O)(c1ccc(F)cc1)N1CCN(c2ncnc3c2cnn3-c2ccccc2)CC1 | -1 | 5 | -13 | 2 | 0 | -4
CCc1ccc(-c2cc3c(SCC(=O)Nc4ccc(C)c(F)c4)nccn3n2)cc1 | nt | nt | -1 | nt | nt | nt
Oc1ccc(CN2CCN(Cc3ccccc3)CC2)c2cccnc12 | -1 | 0 | 103* | 5 | i | 2
O=C(NCC[C@H](O)c1ccsc1)C(=O)Nc1cccc(C(F)(F)F)c1 | nt | nt | -9 | nt | nt | nt
O=C(NNC(=O)c1cc2ccccc2cc1O)Nc1ccccc1F | -25 | -4 | -5 | 120* | 0 | 3
COc1cccc(/C=C/c2ccc3cccc(O)c3n2)c1 | -46 | -23 | -9 | 35* | 0 | 0
O=C(O)c1ccc(C2CCCCC2)cn1 | -13 | 1 | 116* | 0 | i | -4
CCOC(=O)CC(=O)CSc1nc2c(c(C)c1C#N)CCC2 | -3 | 1 | -19 | 31* | i | 5
Oc1c(Cl)c(Cl)c(Cl)c(Cl)c1Cl | -24 | 14 | -10 | 298* | i | nt
O=C(NCCN1CCOCC1)c1ccc(Cl)c(S(=O)(=O)N2CCCCCC2)c1 | -8 | 3 | -3 | 3 | 1 | 2
c1ccc(-c2ccc(SCc3cccnc3)nn2)nc1 | -28 | -5 | 76* | 259* | -1 | 1
Cc1noc(C)c1NC(=O)N(C)C[C@H]1Oc2c(NS(=O)(=O)c3cccs3)cccc2C(=O)N([C@H](C)CO)C[C@@H]1C | -12 | -4 | -6 | -1 | -1 | nt
Clc1nc(-c2ccccn2)nc2ccccc12 | nt | nt | 42 | nt | nt | nt
Cc1cccc(-n2cc(CN(C)Cc3nccn3C)c(-c3cccc(F)c3)n2)c1 | -16 | 9 | 39* | 0 | 0 | 2
COCCNC(=S)NNC(=O)c1ccccn1 | nt | nt | 156* | nt | nt | nt
COc1ccc(-c2csc(NC(=O)C3CCN(S(C)(=O)=O)CC3)n2)cc1 | nt | nt | -4 | nt | nt | nt
SMILES | PrP UTR inh | PrPC surface inh | PriA SSB inh | PfHsp40 yeast | BH1578 lux ind | 3CLpro inhibitor
O=C1CCc2cc(S(=O)(=O)NC[C@H](O)c3ccc4c(c3)CCO4)cc3c2N1CC3 | nt | nt | -14 | nt | nt | nt
COc1ccc(CCN2C(=O)C=CC2=O)cc1OC | -35 | -2 | 3 | 138* | i | nt
Cc1ccc(-c2cn3cccnc3n2)cc1NC(=O)c1ccccc1F | nt | nt | -10 | nt | nt | nt
Cc1ccc2[nH]c(-c3cccc(N)c3)cc2c1 | -88 | 4 | 39* | 0 | 0 | -1
CC(C)N=C(NC#N)SCc1ccccc1F | -38 | -1 | -7 | 0 | 0 | -5
N#C/C(N=Nc1ccccc1O)=N\Nc1ccccc1O | -29 | -9 | + | ? | 1 | nt
O=C(NCC1CCCO1)C(=O)Nc1cc2c3c(c1)CCN3C(=O)CC2 (configuration not stated) | nt | nt | -1 | nt | nt | nt
CC(C)OC(=O)C(C)Nc1n[nH]c(=S)[nH]c1=O (configuration not stated) | -12 | 7 | 7 | -1 | 0 | 0
O=C(Nc1ccccc1F)c1cc(C2CCN(C(=O)Cc3noc4ccccc34)CC2)[nH]n1 | nt | nt | 62* | nt | nt | nt
CC(=O)NC(=S)NNC(=O)C(c1ccccc1)c1ccccc1 | -10 | 6 | -16 | 62* | 0 | 3
Cc1nc2ccc(NC(=O)COc3cccc(F)c3)cc2s1 | -8 | -2 | -12 | 242* | i | 2
c1ccc(-c2ccc(C(c3ccccc3)n3ccnc3)cc2)cc1 (configuration not stated) | 1 | 2 | -8 | 176* | 4 | 1
COc1ccc(C2=NN(c3ccc(C(=O)O)cc3)C(c3ccc(OC)c(OC)c3)C2)cc1 (configuration not stated) | 3 | -3 | -13 | 112* | 0 | 6
O=C(Cn1nnc2ccccc21)NCc1cccnc1-c1ccsc1 | nt | nt | -11 | nt | nt | nt
O=C(O)CCC(=O)CCC(=O)c1ccccc1 | -37 | 0 | -17 | 0 | 0 | 2
COC(=O)C1CCN(C2CC(=O)N(c3cc(C)cc(C)c3)C2=O)CC1 (configuration not stated) | -14 | -1 | 1 | 45* | 0 | 0
O=C(CC(NS(=O)(=O)c1ccc(Cl)cc1)c1ccco1)NCc1ccco1 (configuration not stated) | -10 | 3 | -1 | 1 | i | -2
CN(C)S(=O)(=O)c1cccc(NC(=S)N/N=C/c2cccc(O)c2)c1 | -12 | 5 | nt | -1 | i | 2
CCOc1cccc(C=NN2C(=O)CSC2=S)c1O | nt | nt | 71* | nt | nt | nt
Cc1ccc(-c2cnc(-c3ccncc3)o2)cc1 | -41 | 1 | -10 | 1 | -2 | -3
Cc1nc2sccn2c1-c1nnc(SCC(=O)NC[C@H]2CCCO2)n1C | nt | nt | -11 | nt | nt | nt
COc1ccc(CCNC(=O)CSc2ccc(-c3ccccn3)nn2)cc1OC | nt | nt | 94* | nt | nt | nt
CCN(CC)c1nc2ccccc2[nH]c1=O | 0 | 3 | -9 | -1 | -1 | -3
O=C(Nc1ccc(Cl)cc1)c1cc(Br)ccc1OCC(=O)N1CCOCC1 | 4 | 2 | 44* | 0 | 0 | 6
N#CCc1ccc(C(=O)c2ccccc2F)s1 | -23 | -8 | -3 | -1 | 25* | 0
COc1ccc(NC(=S)NCc2ccc3c(c2)cc(C)n3C)cc1 | -6 | -11 | 75* | -1 | 0 | -3
CCCn1c(O)c(N=NC(=O)CNC(=O)Cc2ccc(OC)cc2)c2ccccc21 | -18 | -35 | -2 | 0 | 439* | 4
O=c1oc2cc(S(=O)(=O)N3CCOCC3)ccc2n1Cc1ccc([N+](=O)[O-])cc1 | nt | nt | 48* | nt | nt | nt
COc1ccc2c(c1)OC[C@H]1[C@H]2N2C(=O)c3cc(OC)ccc3NC(=O)[C@@]2(C)[C@H]1c1ccccc1 | -25 | 17 | 18 | 117* | -2 | nt
COc1cccc(C=NNC(=O)CSc2ccccc2C)c1O | nt | nt | -3 | nt | nt | nt

Source: PubChem BioAssay (several laboratories)
